About 7,900 targets were measured; listed, in parts, are those with a hit and a random draw of the rest. About 0.6% of all pairs of compound and target were hits. Values without a mark were called inactive.
Tests used:
Assay in all cases: log2 fold change, soluble protein after heating vs DMSO (PISA); higher = thermal stabilisation; K562 cells, 10 uM, 30 min; active = over 0.2 and 3.5 SD of the protein, either way, in both replicates (recomputed)
[1] = compound: CS(=O)(=O)c1ccc(-c2cnc(N)c(C(=O)Nc3ccccc3)n2)cc1
Summary of the method: (§1)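 K562 cells at 2×10^6 cells/mL were treated for 30 min with 10 μM compound, and aliquots were heated for 3 min over 48°C-58°C before pooling. Extraction used PBS with 0.5% NP-40 at 4°C, and soluble protein was the supernatant after 21,000xg for 90 min, measured by TMTpro 16plex LC-MS/MS with channel sums equalised. Thermal stability values, relative to control samples and from duplicates, are log2 fold changes.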

crizotinib = compound: C[C@@H](Oc1cc(-c2cnn(C3CCNCC3)c2)cnc1N)c1c(Cl)ccc(F)c1Cl [crizotinib]
Summary of the method: as §1

[2] = compound: C[C@@H]1COCCN1C2=NC(=NC(=C2)C3(CC3)S(=O)(=O)C)C4=C5C=CNC5=CC=C4
Summary of the method: as §1

[3] = compound: C[C@H](C1=CC=C(C=C1)C(=O)NC2=C3C=CNC3=NC=C2)N
Summary of the method: as §1

duvelisib = compound: C[C@H](Nc1ncnc2nc[nH]c12)c1cc2cccc(Cl)c2c(=O)n1-c1ccccc1 [duvelisib]
Summary of the method: as §1

gandotinib = compound: Cc1cc(Nc2cc(CN3CCOCC3)c3nc(C)c(Cc4ccc(Cl)cc4F)n3n2)n[nH]1 [gandotinib]
Summary of the method: as §1

tozasertib = compound: Cc1cc(Nc2cc(N3CCN(C)CC3)nc(Sc3ccc(NC(=O)C4CC4)cc3)n2)n[nH]1 [tozasertib]
Summary of the method: as §1

[4] = compound: Cc1cc(SCc2sc(-c3ccc(C(F)(F)F)cc3)nc2C)ccc1OCC(=O)O
Summary of the method: as §1

doramapimod = compound: Cc1ccc(-n2nc(C(C)(C)C)cc2NC(=O)Nc2ccc(OCCN3CCOCC3)c3ccccc23)cc1 [doramapimod]
Summary of the method: as §1

bafetinib = compound: Cc1ccc(NC(=O)c2ccc(CN3CC[C@H](N(C)C)C3)c(C(F)(F)F)c2)cc1Nc1nccc(-c2cncnc2)n1 [bafetinib]
Summary of the method: as §1

[5] = compound: Cc1cccc(CC(=O)N2CCc3c2ccc(-c2cn(C)c4ncnc(N)c24)c3F)n1
Summary of the method: as §1

nilotinib = compound: Cc1cn(-c2cc(NC(=O)c3ccc(C)c(Nc4nccc(-c5cccnc5)n4)c3)cc(C(F)(F)F)c2)cn1 [nilotinib]
Summary of the method: as §1

[6] = compound: Cc1nc(Nc2n[nH]c3c2CN(C(=O)N[C@H](CN(C)C)c2ccccc2)C3(C)C)c2sccc2n1
Summary of the method: as §1

dasatinib = compound: Cc1nc(Nc2ncc(C(=O)Nc3c(C)cccc3Cl)s2)cc(N2CCN(CCO)CC2)n1 [dasatinib]
Summary of the method: as §1

[7] = compound: Cc1ncc(-c2ccnc(Nc3ccc(S(C)(=O)=O)cc3)n2)n1C(C)C
Summary of the method: as §1

[8] = compound: Cn1cc(-c2ccc3c(c2)CCN3C(=O)Cc2cccc(C(F)(F)F)c2)c2c(N)ncnc21
Summary of the method: as §1

tipifarnib = compound: Cn1cncc1[C@@](N)(c1ccc(Cl)cc1)c1ccc2c(c1)c(-c1cccc(Cl)c1)cc(=O)n2C [tipifarnib]
Summary of the method: as §1

mubritinib = compound: FC(F)(F)c1ccc(/C=C/c2nc(COc3ccc(CCCCn4ccnn4)cc3)co2)cc1 [mubritinib]
Summary of the method: as §1

ispinesib = compound: Cc1ccc(C(=O)N(CCCN)[C@@H](c2nc3cc(Cl)ccc3c(=O)n2Cc2ccccc2)C(C)C)cc1 [ispinesib]
Summary of the method: as §1

[9] = compound: Cn1cc(-c2ccc3nnc(C(F)(F)c4ccc5ncccc5c4)n3n2)cn1
Summary of the method: as §1

Chain of UniProt Q16513 (Q16513 whole entry, looked up): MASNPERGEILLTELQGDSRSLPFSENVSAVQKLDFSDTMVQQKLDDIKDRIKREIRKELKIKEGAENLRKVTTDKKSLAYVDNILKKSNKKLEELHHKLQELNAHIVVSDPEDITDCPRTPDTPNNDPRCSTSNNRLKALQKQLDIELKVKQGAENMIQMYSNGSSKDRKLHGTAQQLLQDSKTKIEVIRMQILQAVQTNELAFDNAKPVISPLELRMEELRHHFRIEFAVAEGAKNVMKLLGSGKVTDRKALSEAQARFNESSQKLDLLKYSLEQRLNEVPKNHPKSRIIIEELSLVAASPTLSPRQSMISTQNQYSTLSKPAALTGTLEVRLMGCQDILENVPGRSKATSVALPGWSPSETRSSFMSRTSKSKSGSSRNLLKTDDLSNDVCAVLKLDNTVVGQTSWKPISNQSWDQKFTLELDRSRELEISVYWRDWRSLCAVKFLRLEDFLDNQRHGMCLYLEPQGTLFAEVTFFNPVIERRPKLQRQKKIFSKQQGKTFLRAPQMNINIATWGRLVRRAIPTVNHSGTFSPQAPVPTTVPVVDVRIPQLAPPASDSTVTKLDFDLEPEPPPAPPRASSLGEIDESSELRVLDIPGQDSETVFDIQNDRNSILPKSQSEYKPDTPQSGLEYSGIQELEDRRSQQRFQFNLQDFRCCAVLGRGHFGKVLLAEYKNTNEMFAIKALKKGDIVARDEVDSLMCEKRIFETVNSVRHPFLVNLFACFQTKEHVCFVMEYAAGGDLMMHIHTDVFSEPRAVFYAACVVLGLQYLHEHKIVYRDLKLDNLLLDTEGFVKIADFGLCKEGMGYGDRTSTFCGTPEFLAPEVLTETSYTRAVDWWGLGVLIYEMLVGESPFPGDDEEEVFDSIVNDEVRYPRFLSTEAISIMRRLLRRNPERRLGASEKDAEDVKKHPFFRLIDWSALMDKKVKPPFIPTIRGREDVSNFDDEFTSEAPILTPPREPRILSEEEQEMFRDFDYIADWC
Chain of UniProt Q8NDX5 (Q8NDX5 whole entry, looked up): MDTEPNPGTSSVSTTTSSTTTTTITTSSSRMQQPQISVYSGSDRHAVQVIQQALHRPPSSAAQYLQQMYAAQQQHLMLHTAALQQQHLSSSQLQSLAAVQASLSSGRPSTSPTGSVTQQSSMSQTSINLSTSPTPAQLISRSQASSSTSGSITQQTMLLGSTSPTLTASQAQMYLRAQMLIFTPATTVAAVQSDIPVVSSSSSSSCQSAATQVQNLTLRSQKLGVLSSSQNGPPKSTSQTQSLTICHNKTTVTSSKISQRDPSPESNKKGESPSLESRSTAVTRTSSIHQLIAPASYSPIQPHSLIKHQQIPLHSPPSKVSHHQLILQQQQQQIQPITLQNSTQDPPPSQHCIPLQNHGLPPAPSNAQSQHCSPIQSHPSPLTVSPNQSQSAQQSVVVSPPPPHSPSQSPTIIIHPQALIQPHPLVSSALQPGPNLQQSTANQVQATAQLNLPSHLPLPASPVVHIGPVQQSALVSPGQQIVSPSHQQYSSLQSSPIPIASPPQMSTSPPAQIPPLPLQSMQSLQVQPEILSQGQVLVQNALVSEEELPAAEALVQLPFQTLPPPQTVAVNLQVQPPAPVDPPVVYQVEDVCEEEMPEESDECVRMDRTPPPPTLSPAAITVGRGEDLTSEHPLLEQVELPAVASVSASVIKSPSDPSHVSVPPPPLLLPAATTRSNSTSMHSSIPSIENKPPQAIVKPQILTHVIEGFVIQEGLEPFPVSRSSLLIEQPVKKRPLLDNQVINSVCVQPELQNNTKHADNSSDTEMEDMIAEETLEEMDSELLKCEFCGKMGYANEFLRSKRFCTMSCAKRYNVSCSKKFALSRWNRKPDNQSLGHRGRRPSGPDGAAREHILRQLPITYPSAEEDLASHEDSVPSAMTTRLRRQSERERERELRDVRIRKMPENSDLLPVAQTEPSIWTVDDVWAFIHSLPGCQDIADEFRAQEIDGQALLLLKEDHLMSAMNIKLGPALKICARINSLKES
Chain of UniProt Q86T03 (Q86T03 whole entry, looked up): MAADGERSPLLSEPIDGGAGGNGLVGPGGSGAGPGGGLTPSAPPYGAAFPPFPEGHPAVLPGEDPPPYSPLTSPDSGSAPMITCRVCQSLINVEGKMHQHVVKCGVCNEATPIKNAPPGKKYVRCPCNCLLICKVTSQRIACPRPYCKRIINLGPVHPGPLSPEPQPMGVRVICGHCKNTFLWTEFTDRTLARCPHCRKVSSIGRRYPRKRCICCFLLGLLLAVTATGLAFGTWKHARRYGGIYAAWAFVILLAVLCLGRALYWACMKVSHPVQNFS
Chain of UniProt Q02156 (Q02156 whole entry, looked up): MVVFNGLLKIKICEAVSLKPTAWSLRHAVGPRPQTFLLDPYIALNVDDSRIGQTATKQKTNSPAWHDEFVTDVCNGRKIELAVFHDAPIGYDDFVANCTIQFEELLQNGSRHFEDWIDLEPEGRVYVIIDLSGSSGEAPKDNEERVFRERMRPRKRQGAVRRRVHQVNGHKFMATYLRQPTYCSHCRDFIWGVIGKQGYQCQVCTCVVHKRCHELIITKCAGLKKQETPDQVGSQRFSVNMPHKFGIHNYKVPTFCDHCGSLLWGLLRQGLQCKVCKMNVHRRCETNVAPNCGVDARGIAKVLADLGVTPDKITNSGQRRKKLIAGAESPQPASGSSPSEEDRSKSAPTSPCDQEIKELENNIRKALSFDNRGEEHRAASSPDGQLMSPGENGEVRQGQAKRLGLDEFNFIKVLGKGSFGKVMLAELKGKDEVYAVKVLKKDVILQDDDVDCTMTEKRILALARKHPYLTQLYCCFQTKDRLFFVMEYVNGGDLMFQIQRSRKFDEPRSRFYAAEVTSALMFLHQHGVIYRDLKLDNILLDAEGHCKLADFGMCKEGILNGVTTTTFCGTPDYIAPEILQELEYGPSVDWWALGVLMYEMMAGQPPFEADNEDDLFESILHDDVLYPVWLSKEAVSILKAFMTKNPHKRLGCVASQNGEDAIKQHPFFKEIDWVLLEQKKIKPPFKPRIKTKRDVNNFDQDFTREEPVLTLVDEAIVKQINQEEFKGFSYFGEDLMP
Chain of UniProt Q8TCG2 (Q8TCG2 whole entry, looked up): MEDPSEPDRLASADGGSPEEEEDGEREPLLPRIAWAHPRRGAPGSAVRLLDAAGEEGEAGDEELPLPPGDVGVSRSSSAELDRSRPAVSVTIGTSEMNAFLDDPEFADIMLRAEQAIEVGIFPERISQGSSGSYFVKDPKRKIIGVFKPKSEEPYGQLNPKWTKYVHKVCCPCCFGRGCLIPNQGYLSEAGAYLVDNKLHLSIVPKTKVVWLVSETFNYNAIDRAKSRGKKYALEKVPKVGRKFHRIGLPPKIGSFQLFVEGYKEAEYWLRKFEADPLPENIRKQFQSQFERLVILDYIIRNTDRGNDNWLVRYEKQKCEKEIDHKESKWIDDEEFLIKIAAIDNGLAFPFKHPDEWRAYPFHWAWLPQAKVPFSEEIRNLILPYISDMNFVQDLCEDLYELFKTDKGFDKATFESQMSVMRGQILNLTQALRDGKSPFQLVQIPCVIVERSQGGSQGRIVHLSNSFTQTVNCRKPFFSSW
Chain of UniProt Q86W56 (Q86W56 whole entry, looked up): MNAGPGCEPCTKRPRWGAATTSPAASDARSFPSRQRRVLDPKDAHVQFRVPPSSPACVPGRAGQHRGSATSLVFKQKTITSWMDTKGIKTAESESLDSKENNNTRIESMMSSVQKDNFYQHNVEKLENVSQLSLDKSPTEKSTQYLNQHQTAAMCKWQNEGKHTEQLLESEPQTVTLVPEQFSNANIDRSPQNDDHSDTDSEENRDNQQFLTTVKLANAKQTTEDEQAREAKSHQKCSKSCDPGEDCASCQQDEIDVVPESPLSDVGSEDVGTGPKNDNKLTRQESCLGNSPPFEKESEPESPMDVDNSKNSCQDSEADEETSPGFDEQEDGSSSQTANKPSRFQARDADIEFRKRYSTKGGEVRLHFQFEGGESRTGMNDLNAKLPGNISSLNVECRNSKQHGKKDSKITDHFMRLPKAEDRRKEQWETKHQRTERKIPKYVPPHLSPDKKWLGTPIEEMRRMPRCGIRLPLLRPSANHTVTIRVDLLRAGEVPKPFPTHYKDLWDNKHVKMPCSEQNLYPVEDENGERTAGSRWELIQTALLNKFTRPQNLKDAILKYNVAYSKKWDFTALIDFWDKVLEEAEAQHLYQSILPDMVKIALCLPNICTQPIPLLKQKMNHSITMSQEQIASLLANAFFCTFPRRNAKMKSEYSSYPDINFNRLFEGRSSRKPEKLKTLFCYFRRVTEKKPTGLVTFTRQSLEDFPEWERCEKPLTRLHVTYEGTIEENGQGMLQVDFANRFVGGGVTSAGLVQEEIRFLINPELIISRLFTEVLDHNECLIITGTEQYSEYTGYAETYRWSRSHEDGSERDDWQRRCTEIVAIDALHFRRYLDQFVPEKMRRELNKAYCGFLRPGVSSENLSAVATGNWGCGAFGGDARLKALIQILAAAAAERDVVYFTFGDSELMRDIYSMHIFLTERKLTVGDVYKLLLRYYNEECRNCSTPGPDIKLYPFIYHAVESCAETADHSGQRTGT
Chain of UniProt P53801 (P53801 whole entry, looked up): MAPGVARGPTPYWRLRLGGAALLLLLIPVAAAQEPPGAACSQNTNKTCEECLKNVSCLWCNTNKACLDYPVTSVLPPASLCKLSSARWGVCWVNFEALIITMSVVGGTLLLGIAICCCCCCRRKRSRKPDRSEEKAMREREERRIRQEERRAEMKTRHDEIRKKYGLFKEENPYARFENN
Chain of UniProt Q8N165 (Q8N165 whole entry, looked up): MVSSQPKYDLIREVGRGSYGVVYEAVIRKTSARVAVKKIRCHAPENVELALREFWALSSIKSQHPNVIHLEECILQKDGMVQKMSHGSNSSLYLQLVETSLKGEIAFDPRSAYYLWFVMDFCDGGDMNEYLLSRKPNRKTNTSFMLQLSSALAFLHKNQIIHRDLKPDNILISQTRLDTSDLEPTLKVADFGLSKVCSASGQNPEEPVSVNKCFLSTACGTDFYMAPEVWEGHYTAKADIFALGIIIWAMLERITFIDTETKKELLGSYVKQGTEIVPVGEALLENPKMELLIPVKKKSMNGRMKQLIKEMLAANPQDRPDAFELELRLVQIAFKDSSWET

Target | log2 fold change [1] | log2 fold change (crizotinib) | log2 fold change [2] | log2 fold change [3] | log2 fold change (duvelisib) | log2 fold change (gandotinib) | log2 fold change (tozasertib) | log2 fold change [4] | log2 fold change (doramapimod) | log2 fold change (bafetinib) | log2 fold change [5] | log2 fold change (nilotinib) | log2 fold change [6] | log2 fold change (dasatinib) | log2 fold change [7] | log2 fold change [8] | log2 fold change (tipifarnib) | log2 fold change (mubritinib) | log2 fold change (ispinesib) | log2 fold change [9]
PRKCE (UniProt Q02156) | 0.051 | -0.071 | 0.083 | -0.168 | 0.032 | -0.092 | 0.071 | 0.055 | -0.003 | 0.001 | 0.02 | -0.024 | -0.335 (active) | -0.118 | 0.004 | 0.051 | -0.049 | 0.052 |  | 
PI4K2B (UniProt Q8TCG2) | 0.06 | -0.184 |  | 0.118 | 0.132 | -0.045 | -0.168 | -0.016 | 0.01 | -0.084 | 0 | 0.124 | -0.052 | -0.101 | -0.167 | 0.11 |  | 0.053 | -0.355 (active) | 0.146
POLR2C (UniProt P19387) | 0.019 | 0.127 | -0.062 | 0.163 | 0.032 |  | 0.017 | 0.113 | 0.012 | 0.012 |  | -0.042 | 0.073 | -0.031 | 0.3 (active) | 0.003 | -0.081 | -0.097 | 0.034 | -0.06
PIK3CD (UniProt O00329) | -0.019 | 0.009 | 0.034 | 0.14 | 0.233 |  | 0.049 | -0.11 | 0.042 | 0.033 |  |  |  |  |  | -0.228 | 0.031 |  | -0.029 | 0.074
PI4K2A (UniProt Q9BTU6) | 0.031 | -0.185 | 0.032 | 0 | 0.043 | -0.004 | -0.009 | 0.001 | 0.015 | -0.127 | -0.042 | 0.004 | 0.037 | -0.011 | 0.076 | 0.002 | 0.031 | -0.006 | -0.244 (active) | 0.056
PPP1R12A (UniProt O14974) | -0.054 | -0.351 | -0.039 | -0.885 (active) | 0.065 | 0.021 | 0.011 | 0.029 | -0.054 | -0.041 | -0.02 | -0.027 | -0.302 | -0.108 | -0.118 | -0.002 | -0.023 | 0.07 | -0.1 | 0.02
PARP16 isoform 3 (UniProt Q8N5Y8) | -0.008 | 0.076 | -0.021 | 0.079 | 0.048 | 0.081 | -0.007 | -0.081 | 0.072 | 0.096 | -0.005 | -0.034 | -0.019 | -0.009 | 0.053 | 0.011 | -0.092 | 0.089 |  | 
QRICH1 (UniProt Q2TAL8) | -0.01 | -0.2 | 0.07 | 0.016 | 0.143 |  | 0.171 | 0.014 | -0.077 | 0.042 |  | -0.093 | -0.118 | -0.206 | 0.078 | 0.043 | -0.159 | -0.01 | 0.006 | 0.108
PDIK1L (UniProt Q8N165) | 0.009 | -0.082 | -0.003 | 0.029 | 0.086 |  | -0.094 | 0.017 | 0.085 | 0.166 |  | -0.026 | 0.578 (active) | -0.081 | -0.037 | 0.05 | -0.152 | 0.034 | 0.039 | 0.13
PNN (UniProt Q9H307) | -0.043 | -0.154 | 0.022 | -0.05 | 0.034 | 0.012 |  | -0.003 | -0.032 | -0.08 | -0.008 | -0.028 | -0.344 (active) | 0.062 | -0.039 | 0.028 | 0.255 | -0.098 | -0.08 | 0.231
PATL1 (UniProt Q86TB9) | -0.014 | -0.201 | -0.037 | 0.122 | -0.002 | -0.139 | -0.014 | 0.039 | 0.12 | -0.007 | 0.034 |  |  | -0.032 |  | 0.08 | 0.039 | -0.04 | -0.339 (active) | -0.013
PHC3 isoform 7 (UniProt Q8NDX5) | -0.068 | -0.194 | 0.317 | 0.073 |  |  |  |  | 0.131 | 0.222 |  | -0.187 | 0.01 |  | 0 | 0.018 | -0.016 | 0.191 |  | 
PDLIM7 (UniProt Q9NR12) | -0.01 | -0.075 | -0.002 | -0.05 | 0.019 | 0.026 | -0.002 | 0.004 | 0.012 | -0.01 | 0.107 | 0 | -0.078 | -0.036 | -0.01 | 0.006 | -0.091 | -0.042 | -0.075 | -0.048
PIP4P1 isoform 2 (UniProt Q86T03) | 0.021 | -0.395 (active) | -0.123 | 0.086 | -0.085 | 0.107 | 0.021 | -0.048 | -0.025 | -0.044 | 0.102 | 0.031 | -0.004 | 0.051 | -0.016 | -0.158 | 0.112 | -0.037 | -0.353 (active) | 0.01
PTTG1IP (UniProt P53801) | 0.043 | 0.1 | 0.102 | -0.044 | 0.118 | 0.094 | 0.107 | -0.075 | -0.106 | -0.105 | -0.053 | -0.061 | 0.054 | -0.002 | -0.099 | 0.036 | 0.036 | -0.012 |  | 
PTP4A2 (UniProt Q12974) | -0.001 | 0.047 | 0.026 | -0.01 | -0.057 |  | 0.017 | 0.05 | -0.047 | -0.045 |  | 0.007 | -0.056 | 0.089 | -0.43 (active) | 0.094 | 0.048 | 0.047 | 0.154 | -0.013
PKN2 (UniProt Q16513) | 0.025 | -0.191 | 0.067 | -0.057 | 0.027 | -0.058 |  | 0.133 | 0.035 | 0.068 | 0.062 | 0.125 | -0.219 | -0.138 | 0.051 | 0.016 | -0.059 | 0.048 | -0.028 | 0.01
PARG (UniProt Q86W56) | -0.027 | -0.147 | 0.013 | 0.016 | -0.005 | -0.094 | 0.022 | 0.123 | 0.015 | 0.166 | 0.118 | 0.004 | -0.123 | -0.162 | -0.025 | 0.093 | -0.061 | 0.061 | -0.148 | -0.015

Source: the supplement of paper PMC10849652
